# In PubChem BioAssay (EPA / NIEHS):
# Values joined by “and” are separate entries in the source; they are usually repeats but may differ in a detail not shown here. Equal entries are not always repeated. Results filed as inconclusive are left out. Active and inactive are the calls of the source. The calls were made as follows: active = hit-call score of the fitted dose curve at least 0.9, where 1 is the maximum; inconclusive = response in the unintended direction; inactive = score below 0.9.
# Experiments:
# [1] = target: human Neurokinin, NK2 Receptor, TACR2 (gene 6865) (UniProt P21452); assay: NVS_GPCR_hNK2: NovaScreen (NVS) G Protein-Coupled Receptor Assay for human Neurokinin, NK2 Receptor (AID 2283278);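 also: actives reduce bound radioligand signal relative to DMSO baseline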
# Summary of the method: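 Test chemicals displace a radioligand from receptor prepared from CHO cells in a cell-free format, read after 4 hours by scintillation counting on filters. Screening starts at 25 uM in duplicate, and active chemicals then go to concentration series.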
# [2] = target: human Peripheral-type Benzodiazepine Receptor (PBR), TSPO (gene 706) (UniProt P30536); assay: NVS_MP_hPBR: NovaScreen (NVS) Membrane Protein Assay for human Peripheral-type Benzodiazepine Receptor (PBR) (AID 2283331);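 also: hits reduce radioligand binding relative to DMSO baseline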
# Summary of the method: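 Cell-free binding to human colonic membrane preparations measured by filter-based scintillation counting after 1 h. Compounds first run at 25 uM in duplicate, then concentration series for actives; signal loss against DMSO baseline.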
# [3] = NVS_IC_rCaBTZCHL: NovaScreen (NVS) Ion Channel Assay for Calcium Channel, Type L, Benzothiazepine Site (CaBTZCHL) (AID 2283337)
# Summary of the method: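 Test chemicals were added to rat cortical membranes and incubated 1.5 h with a tritiated or iodinated radioligand for the benzothiazepine site. Bound ligand was separated by filtration and counted. Actives from the 25 uM duplicate screen were retested in concentration series.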
# [4] = target: human Adenosine A2a Receptor (AdoRA2a), ADORA2A (gene 135) (UniProt P29274); assay: NVS_GPCR_hAdoRA2a: NovaScreen (NVS) G Protein-Coupled Receptor Assay for human Adenosine A2a Receptor (AdoRA2a) (AID 2283256)
# Summary of the method: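 Compounds screened in duplicate at 25 uM, with actives followed up in concentration series, for displacement of a radioligand from HEK293-derived receptor protein. Bound counts read by filter scintillation at 1.5 hours, DMSO as baseline.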
# [5] = target: human Thromboxane A2 Receptor (TXA2), TBXA2R (gene 6915) (UniProt P21731); assay: NVS_GPCR_hTXA2: NovaScreen (NVS) G Protein-Coupled Receptor Assay for human Thromboxane A2 Receptor (TXA2) (AID 2283282);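 also: actives reduce bound radioligand signal relative to DMSO baseline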
# Summary of the method: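 Human platelet membranes tested for radioligand displacement by filtration and scintillation counting 1 h post-dose. Screened in duplicate at 25 uM; activity fitted as signal loss relative to DMSO.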
# [6] = target: human Opioid Receptor Mu (Opiate Mu), OPRM1 (gene 4988) (UniProt P35372); assay: NVS_GPCR_hOpiate_mu: NovaScreen (NVS) G Protein-Coupled Receptor Assay for human Opioid Receptor Mu (Opiate Mu) (AID 2283290);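 also: hits lower bound tracer signal versus DMSO meaning displacement of the ligand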
# Summary of the method: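 Here, radioligand binding to CHO-extracted receptor was measured after 2.5 h using filter-based scintillation detection. Initial single-concentration screening used 25 uM in duplicate with plate controls; confirmed actives went to concentration-response testing.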
# [7] = target: human Androgen Receptor (AR), AR (gene 367) (UniProt P10275); assay: NVS_NR_hAR: NovaScreen (NVS) Nuclear Receptor Binding Assay for human Androgen Receptor (AR) (AID 2283332)
# Summary of the method: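 Radioligand competitive binding, scintillation read-out, in cell-free extract from LnCAP, measured 20 h after dosing. Screened first in duplicate at 25 uM, then concentration series for actives; activity fitted against DMSO.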
# [8] = target: chimpanzee Androgen Receptor (AR), AR (gene 747460) (UniProt O97775); assay: NVS_NR_cAR: NovaScreen (NVS) Nuclear Receptor Binding Assay for chimpanzee Androgen Receptor (AR) (AID 2283346);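 also: radioligand displacement from AR measured by scintillation counting in a cell-free assay; a loss of bound radioligand signal versus DMSO counts as binding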
# Summary of the method: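 Cell-free competition binding with insect-cell (Sf9/Sf21) extracted chimpanzee AR; scintillation signal from lysate at 72 h. Screened in duplicate at 25 uM, then concentration-response for actives; fitting relative to DMSO.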
# [9] = target: rat Mineralocorticoid Receptor (MR), Nr3c2 (gene 25672) (UniProt P22199); assay: NVS_NR_rMR: NovaScreen (NVS) Nuclear Receptor Binding Assay for rat Mineralocorticoid Receptor (MR) (AID 2283355)
# Summary of the method: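 Primary HTS ran in duplicate at a single 25 uM concentration, with concentration-series follow-up for actives. Receptor source: adrenalectomized rat brain supernatant, cell-free. Radioligand displacement read by scintillation at 24 h, relative to DMSO baseline.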
# [10] = target: rat Peripheral-type Benzodiazepine Receptor (PBR), Tspo (gene 24230) (UniProt P16257); assay: NVS_MP_rPBR: NovaScreen (NVS) Membrane Protein Assay for rat Peripheral-type Benzodiazepine Receptor (PBR) (AID 2283335)
# Summary of the method: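 Competitive displacement of specific radioligand from rat kidney membrane PBR, read by filtration and scintillation after 1 h. Compounds first tested at 25 uM in duplicate, then in concentration series; signal loss relative to DMSO.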
# [11] = target: Muscarinic acetylcholine receptor M2 (Homo sapiens) (UniProt P08172); assay: NVS_GPCR_hM2: NovaScreen (NVS) G Protein-Coupled Receptor Assay for human Muscarinic, M2 Receptor (AID 2283273)
# Summary of the method: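 CHO-expressed human M2 receptor preparation, competitive displacement of a radioligand read by filter-based scintillation counting after 1 h. Single 25 uM duplicate screen, then concentration-response follow-up of actives; DMSO baseline.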
# [12] = target: Androgen Receptor/SRC-1 Co-activator, AR (gene 367) (UniProt P10275); assay: OT_AR_ARSRC1_0960: Odyssey Thera (OT) 16-hour HEK293T Protein-Complementation Assay for Androgen Receptor/SRC-1 Co-activator (AID 2283353);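 also: actives raise the signal above DMSO so potency reflects increased AR and SRC-1 complex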
# Summary of the method: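 Stable HEK293T line carries AR and SRC-1 each linked to a Venus fragment; chemicals are applied for 16 h, cells imaged at two wavelengths, and the 488 nm nucleus/cytoplasm ratio is taken as the signal, rising relative to DMSO.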
# [13] = target: Androgen Receptor/SRC-1 Co-activator, AR (gene 367) (UniProt P10275); assay: OT_AR_ARSRC1_0480: Odyssey Thera (OT) 8-hour HEK293T Protein-Complementation Assay for Androgen Receptor/SRC-1 Co-activator (AID 2283354);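 also: hits raise the complementation signal above DMSO so AC50 marks enhancers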
# Summary of the method: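 Reconstituted split-Venus YFP signal from AR–SRC-1 interaction, read by imaging 8 h post-dose in stable HEK293T lines. The 488 nm nucleus-to-cytoplasm ratio (≥400 cells/image) was fitted upward against DMSO.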
# [14] = target: human Adenosine A1 Receptor (AdoRA1), ADORA1 (gene 134) (UniProt P30542); assay: NVS_GPCR_hAdoRA1: NovaScreen (NVS) G Protein-Coupled Receptor Assay for human Adenosine A1 Receptor (AdoRA1) (AID 2283254)
# Summary of the method: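 Each chemical is first tested twice at 25 uM, actives later in dilution series, against a radioligand bound to human cortex membranes; after 1 h, filter-retained counts are compared with DMSO controls, lower signal indicating displacement.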
# [15] = target: rat Neonicotinoid receptor (NNR), Chrna7 (gene 25302) (UniProt Q05941); assay: NVS_LGIC_rNNR_BungSens: NovaScreen (NVS) Ligand-Gated Ion Channel Assay for rat Neonicotinoid receptor (NNR) (AID 2283315)
# Summary of the method: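 Rat cortical membrane preparation incubated 2.5 h with tritiated or iodinated radioligand and test chemical. Bound radioactivity was filtered and counted by scintillation, and displacement was analysed against DMSO.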
# [16] = target: Estrogen receptor (Homo sapiens) (UniProt P03372); assay: NVS_NR_hER: NovaScreen (NVS) Nuclear Receptor Binding Assay for human Estrogen Receptor (ER) (AID 2283348)
# Summary of the method: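 Cell-free MCF7-derived ER preparation, specific radioligand displaced by test compound, read by scintillation counting 18 h post-dosing. Duplicate single-point 25 uM screen, then concentration-response confirmation; DMSO baseline.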
# [17] = target: bovine Estrogen Receptor (ER), ESR1 (gene 407238) (UniProt P49884); assay: NVS_NR_bER: NovaScreen (NVS) Nuclear Receptor Binding Assay for bovine Estrogen Receptor (ER) (AID 2283345);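 also: actives lower the bound radioligand count which means they displace the ER ligand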
# Summary of the method: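 Bovine uterine membranes; tritiated or iodinated radioligand; competitive displacement; 18 h; scintillation read; DMSO negative control; 25 uM duplicates, then concentration series for actives.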
# human Opioid Receptor Mu (Opiate Mu), OPRM1 (gene 4988), sequence (P35372 whole entry, looked up): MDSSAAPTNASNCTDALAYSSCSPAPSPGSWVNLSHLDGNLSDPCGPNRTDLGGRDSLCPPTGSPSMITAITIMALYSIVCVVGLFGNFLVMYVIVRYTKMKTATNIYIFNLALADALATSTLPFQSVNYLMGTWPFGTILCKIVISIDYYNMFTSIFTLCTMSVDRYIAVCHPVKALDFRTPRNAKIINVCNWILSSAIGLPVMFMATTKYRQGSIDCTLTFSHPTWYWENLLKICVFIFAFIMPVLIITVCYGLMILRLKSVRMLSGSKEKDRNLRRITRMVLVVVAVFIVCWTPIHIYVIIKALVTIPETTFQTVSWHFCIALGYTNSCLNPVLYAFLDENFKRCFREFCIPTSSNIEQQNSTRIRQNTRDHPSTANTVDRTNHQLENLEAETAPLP
# human Peripheral-type Benzodiazepine Receptor (PBR), TSPO (gene 706), sequence (P30536 whole entry, looked up): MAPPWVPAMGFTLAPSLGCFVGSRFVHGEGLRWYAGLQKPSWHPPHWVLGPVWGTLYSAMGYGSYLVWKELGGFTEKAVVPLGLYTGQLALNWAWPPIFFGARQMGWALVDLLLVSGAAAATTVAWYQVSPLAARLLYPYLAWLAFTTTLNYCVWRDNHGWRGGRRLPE
# human Thromboxane A2 Receptor (TXA2), TBXA2R (gene 6915), sequence (P21731 whole entry, looked up): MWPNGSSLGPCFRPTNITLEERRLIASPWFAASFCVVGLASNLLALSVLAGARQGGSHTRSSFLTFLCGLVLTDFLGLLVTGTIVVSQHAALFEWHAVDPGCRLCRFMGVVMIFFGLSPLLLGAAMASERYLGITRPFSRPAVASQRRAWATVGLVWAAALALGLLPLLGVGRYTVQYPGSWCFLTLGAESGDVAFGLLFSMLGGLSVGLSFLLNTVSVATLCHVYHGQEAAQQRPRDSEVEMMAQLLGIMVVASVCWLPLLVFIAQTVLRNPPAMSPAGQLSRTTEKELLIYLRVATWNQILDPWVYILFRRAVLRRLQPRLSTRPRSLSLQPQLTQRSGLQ
# Muscarinic acetylcholine receptor M2 (Homo sapiens), sequence (P08172 whole entry, looked up): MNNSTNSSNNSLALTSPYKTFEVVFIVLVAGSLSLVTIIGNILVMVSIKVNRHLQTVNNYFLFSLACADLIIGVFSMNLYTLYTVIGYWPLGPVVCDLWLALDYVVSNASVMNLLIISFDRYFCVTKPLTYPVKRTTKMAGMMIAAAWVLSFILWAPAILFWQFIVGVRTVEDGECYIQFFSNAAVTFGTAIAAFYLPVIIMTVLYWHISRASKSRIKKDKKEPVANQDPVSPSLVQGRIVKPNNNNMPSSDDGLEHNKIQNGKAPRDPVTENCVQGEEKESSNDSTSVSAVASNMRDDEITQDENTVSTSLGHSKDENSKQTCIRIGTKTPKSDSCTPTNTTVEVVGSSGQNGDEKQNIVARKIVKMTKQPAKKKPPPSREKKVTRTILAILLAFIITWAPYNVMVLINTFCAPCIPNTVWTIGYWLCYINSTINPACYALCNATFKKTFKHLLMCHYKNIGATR
# human Neurokinin, NK2 Receptor, TACR2 (gene 6865), sequence (P21452 whole entry, looked up): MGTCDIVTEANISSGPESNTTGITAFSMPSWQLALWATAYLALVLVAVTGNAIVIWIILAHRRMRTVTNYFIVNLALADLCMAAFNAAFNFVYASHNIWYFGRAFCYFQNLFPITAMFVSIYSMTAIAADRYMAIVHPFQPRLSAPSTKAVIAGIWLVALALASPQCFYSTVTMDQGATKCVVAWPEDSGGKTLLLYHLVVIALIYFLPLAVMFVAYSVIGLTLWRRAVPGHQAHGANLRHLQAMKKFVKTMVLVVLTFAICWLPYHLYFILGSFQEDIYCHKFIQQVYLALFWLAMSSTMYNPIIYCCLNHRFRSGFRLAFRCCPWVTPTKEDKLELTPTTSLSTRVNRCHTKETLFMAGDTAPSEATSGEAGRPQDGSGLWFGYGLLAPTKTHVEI
# chimpanzee Androgen Receptor (AR), AR (gene 747460), sequence (O97775 whole entry, looked up): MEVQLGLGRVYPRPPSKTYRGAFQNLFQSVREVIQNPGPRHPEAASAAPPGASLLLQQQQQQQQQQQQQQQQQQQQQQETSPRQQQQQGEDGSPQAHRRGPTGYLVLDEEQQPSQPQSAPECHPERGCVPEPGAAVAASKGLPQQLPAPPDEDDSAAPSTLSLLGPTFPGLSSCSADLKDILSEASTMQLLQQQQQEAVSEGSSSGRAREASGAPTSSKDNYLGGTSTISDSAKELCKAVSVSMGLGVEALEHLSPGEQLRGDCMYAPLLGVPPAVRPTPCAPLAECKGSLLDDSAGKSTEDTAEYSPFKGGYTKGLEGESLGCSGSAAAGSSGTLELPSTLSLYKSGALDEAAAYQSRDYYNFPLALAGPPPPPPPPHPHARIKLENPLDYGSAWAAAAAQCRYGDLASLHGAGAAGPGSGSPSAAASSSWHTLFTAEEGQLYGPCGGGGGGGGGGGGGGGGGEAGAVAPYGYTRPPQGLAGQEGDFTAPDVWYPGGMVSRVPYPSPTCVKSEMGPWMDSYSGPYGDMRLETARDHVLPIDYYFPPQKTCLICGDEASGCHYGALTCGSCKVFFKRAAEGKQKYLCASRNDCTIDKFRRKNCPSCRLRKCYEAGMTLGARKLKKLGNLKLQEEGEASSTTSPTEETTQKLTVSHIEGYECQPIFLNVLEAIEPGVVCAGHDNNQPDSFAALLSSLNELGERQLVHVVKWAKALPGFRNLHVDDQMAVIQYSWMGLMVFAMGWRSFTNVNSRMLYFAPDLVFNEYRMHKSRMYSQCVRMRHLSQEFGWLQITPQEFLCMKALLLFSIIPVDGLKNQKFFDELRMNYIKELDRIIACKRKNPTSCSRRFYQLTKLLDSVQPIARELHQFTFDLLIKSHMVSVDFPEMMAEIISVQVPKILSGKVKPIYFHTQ
# rat Peripheral-type Benzodiazepine Receptor (PBR), Tspo (gene 24230), sequence (P16257 whole entry, looked up): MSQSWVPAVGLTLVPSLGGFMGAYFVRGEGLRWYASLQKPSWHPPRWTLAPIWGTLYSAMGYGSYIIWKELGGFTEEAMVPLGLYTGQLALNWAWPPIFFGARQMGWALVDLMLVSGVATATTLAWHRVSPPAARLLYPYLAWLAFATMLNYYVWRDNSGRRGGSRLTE
# human Adenosine A2a Receptor (AdoRA2a), ADORA2A (gene 135), sequence (P29274 whole entry, looked up): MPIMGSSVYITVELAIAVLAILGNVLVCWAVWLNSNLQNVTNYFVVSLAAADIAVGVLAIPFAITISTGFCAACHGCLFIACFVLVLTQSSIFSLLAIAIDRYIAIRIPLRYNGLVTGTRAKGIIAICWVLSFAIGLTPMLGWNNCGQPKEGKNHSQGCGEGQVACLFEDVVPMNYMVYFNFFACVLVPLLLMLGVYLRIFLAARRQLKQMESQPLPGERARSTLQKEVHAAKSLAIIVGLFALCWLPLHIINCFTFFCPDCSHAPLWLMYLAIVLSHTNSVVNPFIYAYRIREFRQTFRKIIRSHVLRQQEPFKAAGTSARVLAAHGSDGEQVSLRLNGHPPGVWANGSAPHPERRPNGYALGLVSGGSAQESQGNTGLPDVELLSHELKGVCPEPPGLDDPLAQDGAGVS
# bovine Estrogen Receptor (ER), ESR1 (gene 407238), sequence (P49884 whole entry, looked up): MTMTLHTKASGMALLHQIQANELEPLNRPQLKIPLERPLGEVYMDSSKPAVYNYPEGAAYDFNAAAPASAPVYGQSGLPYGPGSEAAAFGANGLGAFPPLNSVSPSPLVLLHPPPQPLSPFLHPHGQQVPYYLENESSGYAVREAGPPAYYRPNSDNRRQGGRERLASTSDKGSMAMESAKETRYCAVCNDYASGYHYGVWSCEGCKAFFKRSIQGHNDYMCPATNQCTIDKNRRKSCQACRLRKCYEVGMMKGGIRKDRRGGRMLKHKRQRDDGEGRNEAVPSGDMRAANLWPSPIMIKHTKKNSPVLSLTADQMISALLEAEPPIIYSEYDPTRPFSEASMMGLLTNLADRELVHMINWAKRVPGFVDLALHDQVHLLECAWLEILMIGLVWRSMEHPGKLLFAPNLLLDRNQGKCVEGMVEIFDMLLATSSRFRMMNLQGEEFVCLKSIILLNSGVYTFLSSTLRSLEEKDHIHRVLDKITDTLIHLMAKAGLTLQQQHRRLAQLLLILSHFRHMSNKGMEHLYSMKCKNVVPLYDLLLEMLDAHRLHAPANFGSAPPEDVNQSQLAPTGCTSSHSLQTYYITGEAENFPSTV
# rat Mineralocorticoid Receptor (MR), Nr3c2 (gene 25672), sequence (P22199 whole entry, looked up): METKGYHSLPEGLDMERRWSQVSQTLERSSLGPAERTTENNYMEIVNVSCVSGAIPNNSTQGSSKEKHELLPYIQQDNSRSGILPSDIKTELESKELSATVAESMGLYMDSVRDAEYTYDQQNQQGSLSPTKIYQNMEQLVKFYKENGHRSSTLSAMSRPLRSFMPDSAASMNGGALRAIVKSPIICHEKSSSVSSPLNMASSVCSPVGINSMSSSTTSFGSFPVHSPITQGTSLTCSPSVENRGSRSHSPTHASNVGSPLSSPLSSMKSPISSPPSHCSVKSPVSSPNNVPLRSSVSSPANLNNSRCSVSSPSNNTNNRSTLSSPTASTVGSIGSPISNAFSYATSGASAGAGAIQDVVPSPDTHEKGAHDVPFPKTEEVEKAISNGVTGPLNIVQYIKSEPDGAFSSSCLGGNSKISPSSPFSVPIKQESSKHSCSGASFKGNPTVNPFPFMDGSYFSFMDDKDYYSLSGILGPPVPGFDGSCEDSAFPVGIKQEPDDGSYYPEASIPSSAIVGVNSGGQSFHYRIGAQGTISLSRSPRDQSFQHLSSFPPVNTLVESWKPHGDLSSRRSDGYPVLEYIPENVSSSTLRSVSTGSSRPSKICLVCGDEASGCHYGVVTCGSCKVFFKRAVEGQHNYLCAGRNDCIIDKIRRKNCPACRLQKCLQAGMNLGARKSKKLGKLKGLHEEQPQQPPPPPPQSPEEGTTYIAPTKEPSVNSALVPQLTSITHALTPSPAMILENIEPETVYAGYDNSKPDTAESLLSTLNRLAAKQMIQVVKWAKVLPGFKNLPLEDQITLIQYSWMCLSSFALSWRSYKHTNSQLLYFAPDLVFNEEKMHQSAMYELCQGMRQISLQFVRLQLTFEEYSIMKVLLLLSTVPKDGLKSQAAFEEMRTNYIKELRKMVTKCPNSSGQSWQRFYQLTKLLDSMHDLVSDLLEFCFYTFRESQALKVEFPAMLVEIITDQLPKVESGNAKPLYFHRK
compound,measurement,setting,value
CC(C)(C)CC(C)(C)c1ccc(OCCOCC[N+](C)(C)Cc2ccccc2)cc1,AC50,[1],4.14 µM (active)
same,outcome,[2],inactive
same,AC50,[3],2.81 µM (active)
Oc1c(Cl)cc(Cl)c(Cl)c1Cc1c(O)c(Cl)cc(Cl)c1Cl,AC50,[4],5.67 µM (active)
same,outcome,[5],inactive
same,AC50,[6],6.76 µM (active)
same,AC50,[7],24 µM (active)
same,AC50,[8],5 µM (active)
same,outcome,[9],inactive
CC(C)CC(C)CC(O)CC(C)C (configuration not stated),outcome,[5],inactive
COC(=O)c1ccc([N+](=O)[O-])cc1,outcome,[5],inactive
Nc1ccc2cc(S(=O)(=O)O)cc(O)c2c1N=Nc1ccccc1C(F)(F)F,AC50,[2],1.16 µM (active)
same,AC50,[10],5.02 µM (active)
COc1ccc(N=Nc2cc(C)c(N=Nc3ccc(S(=O)(=O)O)cc3)cc2OC)cc1,AC50,[2],2.05 µM (active)
same,AC50,[10],0.0418 µM (active)
same,AC50,[8],25 µM (active)
CCCCN(CCCC)C(=O)N(CCCC)CCCC,outcome,[11],inactive
same,AC50,[2],20.6 µM (active)
same,AC50,[10],10.4 µM (active)
[O-]n1ccccc1=S.[O-]n1ccccc1=S.[Zn+2],AC50,[1],9.86 µM (active)
same,AC50,[6],0.104 µM (active)
CN(c1nccc(=O)[nH]1)C1CCN(c2nc3ccccc3n2Cc2ccc(F)cc2)CC1,outcome,[11],inactive
same,AC50,[5],0.761 µM (active)
same,outcome,[3],inactive
CN(C)C(=O)Nc1ccc(Oc2ccc(Cl)cc2)cc1,outcome,[1],inactive
same,outcome,[5],inactive
same,AC50,[2],2.91 µM (active)
same,AC50,[10],5.74 µM (active)
CN(C)C(=S)SC(=S)N(C)C,AC50,[1],1.59 µM (active)
same,outcome,[10],inactive
CCC(C)=O,outcome,[11],inactive
COc1ccc(OC)c(N=Nc2c(O)ccc3ccccc23)c1,AC50,[1],25 µM (active)
same,AC50,[8],2.85 µM (active)
O=C1OC[C@H](Cc2cccc(O)c2)[C@H]1Cc1cccc(O)c1,AC50,[2],8.4 µM (active) and 3.26 µM (active)
same,AC50,[10],5.43 µM (active)
same,AC50,[8],4.16 µM (active)
CCCCC(CC)COC(=O)c1ccc(O)cc1 (configuration not stated),AC50,[2],2.71 µM (active)
same,AC50,[10],1.23 µM (active)
c1ccc(Oc2ccccc2)cc1,outcome,[2],inactive
same,outcome,[10],inactive
same,outcome,[3],inactive
Cc1ccc(S(=O)(=O)Oc2ccc(N=Nc3ccc(-c4ccc(N=Nc5c(O)ccc6cc(S(=O)(=O)O)cc(S(=O)(=O)O)c56)c(C)c4)cc3C)cc2)cc1,AC50,[2],0.0489 µM (active)
same,AC50,[10],0.118 µM (active)
same,AC50,[8],5.44 µM (active)
same,outcome,[12],inactive
same,outcome,[13],inactive
C=CC(=O)OCCCC,outcome,[2],inactive
same,outcome,[10],inactive
Nc1ccc(Cl)c([N+](=O)[O-])c1,outcome,[4],inactive
CCCCCCCCCCCCCCCC(=O)OC/C=C(C)/C=C/C=C(C)/C=C/C1=C(C)CCCC1(C)C,outcome,[4],inactive
same,outcome,[6],inactive
same,AC50,[2],41.1 µM (active)
same,outcome,[10],inactive
NC(=S)NNC(N)=S,outcome,[1],inactive
same,outcome,[6],inactive
CC(C)Nc1nc(N)nc(Cl)n1,AC50,[4],15.6 µM (active)
C=C(C)C(=O)OCC(CC)(COC(=O)C(=C)C)COC(=O)C(=C)C,AC50,[14],24.6 µM (active)
same,AC50,[11],24.6 µM (active)
COCCc1ccc(OCC(O)CNC(C)C)cc1 (configuration not stated),outcome,[4],inactive
COc1ccc(CCN2CCC(Nc3nc4ccccc4n3Cc3ccc(F)cc3)CC2)cc1,AC50,[11],3.04 µM (active)
same,AC50,[5],0.227 µM (active)
same,outcome,[2],inactive
same,AC50,[3],2.18 µM (active)
CCOc1ccc(N=Nc2ccc(C=Cc3ccc(N=Nc4ccc(OCC)cc4)cc3S(=O)(=O)O)c(S(=O)(=O)O)c2)cc1,AC50,[2],0.00187 µM (active)
same,AC50,[10],5.82 µM (active)
same,AC50,[8],17.7 µM (active)
Cc1cc(CCC(=O)OCCOCCOCCOC(=O)CCc2cc(C)c(O)c(C(C)(C)C)c2)cc(C(C)(C)C)c1O,AC50,[5],0.23 µM (active)
same,AC50,[2],0.721 µM (active)
ClC(c1ccccc1)(c1ccccc1)c1ccccc1,outcome,[4],inactive
same,outcome,[6],inactive
CC(C)(N=C=O)c1cccc(C(C)(C)N=C=O)c1,outcome,[1],inactive
same,AC50,[6],32.8 µM (active)
Cc1cc(=O)oc2cc(N(C)C)ccc12,AC50,[2],6.09 µM (active)
same,AC50,[10],25 µM (active)
same,AC50,[8],6.8 µM (active)
CC(=O)Nc1ccc(C(=O)CCl)cc1,AC50,[5],10.7 µM (active)
C=CC(C)C#N (configuration not stated),outcome,[15],inactive
CS(=O)(=O)OCCCCOS(C)(=O)=O,outcome,[2],inactive
same,outcome,[10],inactive
same,AC50,[16],0.875 µM (active)
C=C(C)[C@H]1CC=C(C)C(=O)C1,AC50,[2],25 µM (active)
CCCCC(CC)COC(C)=O (configuration not stated),outcome,[10],inactive
CCCCOC(=O)CCCCCCCC(=O)OCCCC,outcome,[3],inactive
Cc1[nH]c(=O)c(C#N)cc1-c1ccncc1,outcome,[17],inactive
CCCCCCCCCCCC(=O)OCC(O)CO (configuration not stated),outcome,[17],inactive
same,outcome,[16],inactive
CC(=O)CC(=O)Nc1ccccc1,outcome,[9],inactive
